# Reference: the supplement of paper PMC6555819
# Experiments:
# Test in all cases: PBM binding z-score (relative to random genomic background probes); higher = stronger binding; sequences stand for … in GC…GCGATTGACAGCGTAGAATGAAGG
# [1] = system: PPARg:RXRa DBDmut IVT, anti-RXR (DBD mutation: RXRa K156A/R161A, NR concentration 270 nM, RXRa partner concentration 90 nM)
# Method in brief: (§1)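 Antibodies against each partner of ligand-free nuclear receptor dimers (one per run) detected binding on custom Agilent 4×180K protein-binding microarrays after 1 h incubation. The double-stranded probes had 34-nt variable regions carrying direct-repeat seeds, single-nucleotide variants, half-site ablations and random human genomic background sequences. Binding z-scores, from regression-normalized fluorescence, use the random background probes as reference.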
# [2] = system: PPARg:RXRa IVT, anti-PPARg (NR concentration 270 nM, RXRa partner concentration 90 nM)
# Method in brief: as §1
# [3] = system: PPARg DBDmut:RXRa IVT, anti-PPARg (DBD mutation: PPARg1 K132A/R137A, NR concentration 270 nM, RXRa partner concentration 90 nM)
# Method in brief: as §1
# [4] = system: PPARg DBDmut IVT, anti-PPARg (DBD mutation: PPARg1 K132A/R137A, NR concentration 270 nM)
# Method in brief: as §1
# [5] = system: PPARg homodimer (NR concentration 180 nM)
# Method in brief: as §1
# [6] = system: PXR:RXRa (NR concentration 270 nM, RXRa partner concentration 90 nM)
# Method in brief: as §1
# [7] = system: PXR homodimer (NR concentration 270 nM)
# Method in brief: as §1
# [8] = system: RARa:RXR (NR concentration 270 nM, RXRa partner concentration 90 nM)
# Method in brief: as §1
# [9] = system: RARa homodimer (NR concentration 270 nM)
# Method in brief: as §1
# [10] = system: RARb:RXRa (NR concentration 270 nM, RXRa partner concentration 90 nM)
# Method in brief: as §1
# [11] = system: RARb homodimer (NR concentration 270 nM)
# Method in brief: as §1
# [12] = system: RARg:RXRa (NR concentration 270 nM, RXRa partner concentration 90 nM)
# Method in brief: as §1
# [13] = system: RARg homodimer (NR concentration 270 nM)
# Method in brief: as §1
# [14] = system: RXRa DBDmut IVT, anti-RXR (DBD mutation: RXRa K156A/R161A, NR concentration 90 nM)
# Method in brief: as §1
# [15] = system: RXRa homodimer (NR concentration 180 nM)
# Method in brief: as §1
# [16] = system: THRa:RXRa (NR concentration 90 nM, RXRa partner concentration 90 nM)
# Method in brief: as §1
# [17] = system: THRa homodimer (NR concentration 90 nM)
# Method in brief: as §1
# [18] = system: VDR homodimer (NR concentration 270 nM)
# Method in brief: as §1
Sequence,PBM binding z-score [1],PBM binding z-score [2],PBM binding z-score [3],PBM binding z-score [4],PBM binding z-score [5],PBM binding z-score [6],PBM binding z-score [7],PBM binding z-score [8],PBM binding z-score [9],PBM binding z-score [10],PBM binding z-score [11],PBM binding z-score [12],PBM binding z-score [13],PBM binding z-score [14],PBM binding z-score [15],PBM binding z-score [16],PBM binding z-score [17],PBM binding z-score [18]
TCGAGTAGGGTAGTCGGGGCATTCAGCCAACATA,1.33,0.997,-1.17,-0.743,0.299,-0.12,-0.394,-0.233,-0.527,0.0213,0.403,-0.271,-0.538,0.261,-0.197,0.368,0.185,0.229
AGAAAGAGGGCACGCTGAGTTGATAGCAGAGTAG,3.25,3.07,0.171,-0.413,0.723,1.85,-0.108,1.27,-0.166,2.74,1.64,2.5,3.08,1.36,1.83,1.5,-0.338,1.23
CCTGCTAAGTCATGGTCAGCTAATCTACAGTATG,0.985,-0.177,-0.766,-0.271,0.146,-0.158,-0.39,-0.0535,-0.167,0.586,0.142,0.135,0.315,0.518,0.0599,-0.13,-0.892,-0.337
AGTCAAAGTTTACTAGGTAACGTAAGATTCAGCT,3.45,4.76,0.895,0.737,0.729,0.455,0.255,0.426,0.29,1.81,0.795,0.885,1.46,1.44,0.16,0.591,-0.0944,0.294
TCTTGTAGGTCAACAGGAGGTTAAGAAAGATCGA,6.99,8.17,2.81,3.87,2.63,3.9,-0.245,4.71,0.468,4.57,3.98,6.27,5.18,1.42,4.53,3.41,0.603,0.658
TCTTGTAGATCAAGCAGGTTAAGAGAGCCTGAGT,1.44,0.423,-0.603,-0.0222,-0.58,0.103,-0.227,-0.116,-0.124,0.0485,0.0574,-0.24,-0.296,0.088,0.168,0.276,-0.531,-0.291
AGAGTGAGGTTATACGTAGATCAGGGAAGAAAGT,0.49,0.769,1.06,0.722,1.66,1.39,1.28,1.65,1.14,1.78,1.53,1.82,1.28,1.38,2.03,2.21,1.15,1.41
